Measured values published in the supplement of paper PMC12669032.

Key:
Test in all cases: growth AUC relative to DMSO control (median of replicates) (fraction); higher = more growth (less inhibition), active = hit call of the paper
Settings in all cases: 20 µM; 24 h;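 active = AUC reduced over 20% with Padj below 0.05 in at least 2 of 3 replicates; inactive = otherwise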
Akkermansia muciniphila = tested on: Akkermansia muciniphila
Summary of the method: (§1)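 Each value is the median of three biological replicates, grown on separate days, of a gut bacterial monoculture incubated anaerobically at 37 °C in mGAM with 20 µM compound (1% DMSO). Cultures started at OD600 0.05 and were read at OD600 hourly for 24 h, with the minimum OD set to 0. Area under the growth curve was normalised to the plate median of solvent-only wells, or to row and column medians on the industrial chemical plate.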

Bacteroides caccae = tested on: Bacteroides caccae
Summary of the method: as §1

Bacteroides clarus = tested on: Bacteroides clarus
Summary of the method: as §1

Bacteroides dorei = tested on: Bacteroides dorei
Summary of the method: as §1

Bacteroides stercoris = tested on: Bacteroides stercoris
Summary of the method: as §1

[1] = tested on: Bacteroides thetaiotaomicron
Summary of the method: as §1

Bacteroides uniformis = tested on: Bacteroides uniformis
Summary of the method: as §1

[2] = tested on: Bifidobacterium longum subsp. longum
Summary of the method: as §1

Clostridium difficile = tested on: Clostridium difficile
Summary of the method: as §1

Collinsella aerofaciens = tested on: Collinsella aerofaciens
Summary of the method: as §1

Coprococcus comes = tested on: Coprococcus comes
Summary of the method: as §1

Escherichia coli ED1a = tested on: Escherichia coli ED1a
Summary of the method: as §1

Escherichia coli IAI1 = tested on: Escherichia coli IAI1
Summary of the method: as §1

Eubacterium rectale = tested on: Eubacterium rectale
Summary of the method: as §1

[3] = tested on: Fusobacterium nucleatum subsp. animalis
Summary of the method: as §1

Lactobacillus gasseri = tested on: Lactobacillus gasseri
Summary of the method: as §1

Lactobacillus paracasei = tested on: Lactobacillus paracasei
Summary of the method: as §1

Odoribacter splanchnicus = tested on: Odoribacter splanchnicus
Summary of the method: as §1

[4] = tested on: Parabacteroides distasonis
Summary of the method: as §1

Parabacteroides merdae = tested on: Parabacteroides merdae
Summary of the method: as §1

Measured: growth AUC

OC(c1ccc(Cl)cc1)(c1ccc(Cl)cc1)C(Cl)(Cl)Cl
inactive: Akkermansia muciniphila 1.07 | Bacteroides caccae 0.962 | Bacteroides dorei 0.954 | [2] 0.973 | Clostridium difficile 1.03 | Collinsella aerofaciens 0.973 | Coprococcus comes 1.01 | Escherichia coli ED1a 0.998 | Escherichia coli IAI1 1.03 | Eubacterium rectale 0.805 | [3] 0.977 | Lactobacillus paracasei 1.01
active: Bacteroides clarus 0.409 | Bacteroides stercoris 0.0157 | [1] 0.379 | Bacteroides uniformis 0.0202 | Lactobacillus gasseri 0.162 | Odoribacter splanchnicus 0.687 | [4] 0.0387 | Parabacteroides merdae 0.777

COC(=O)C1(O)c2ccccc2-c2ccccc21
inactive: Akkermansia muciniphila 0.893 | Bacteroides caccae 1.03 | Bacteroides clarus 0.97 | Bacteroides dorei 1 | Bacteroides stercoris 1.01 | [1] 0.981 | Bacteroides uniformis 0.984 | [2] 0.996 | Clostridium difficile 0.991 | Collinsella aerofaciens 1.03 | Coprococcus comes 0.939 | Escherichia coli ED1a 0.966 | Escherichia coli IAI1 1.01 | Eubacterium rectale 0.95 | [3] 0.911 | Lactobacillus gasseri 1.07 | Lactobacillus paracasei 1 | Odoribacter splanchnicus 0.988 | [4] 1.03 | Parabacteroides merdae 0.993

Cc1cccc(C)c1N(Cn1cccn1)C(=O)CCl
inactive: Akkermansia muciniphila 1.02 | Bacteroides caccae 0.829 | Bacteroides clarus 0.997 | Bacteroides dorei 0.974 | Bacteroides stercoris 1.01 | [1] 0.987 | Bacteroides uniformis 0.969 | [2] 1.07 | Clostridium difficile 1.01 | Collinsella aerofaciens 0.952 | Coprococcus comes 0.992 | Escherichia coli ED1a 0.976 | Escherichia coli IAI1 0.952 | Eubacterium rectale 1.09 | [3] 1.1 | Lactobacillus gasseri 0.928 | Lactobacillus paracasei 0.997 | Odoribacter splanchnicus 1.06 | [4] 1.01 | Parabacteroides merdae 0.963

CC(C)OC(=O)Nc1cccc(Cl)c1
inactive: Akkermansia muciniphila 1.06 | Bacteroides caccae 0.915 | Bacteroides clarus 0.985 | Bacteroides dorei 0.948 | Bacteroides stercoris 1.04 | [1] 1.02 | Bacteroides uniformis 0.984 | [2] 0.981 | Clostridium difficile 1.01 | Collinsella aerofaciens 0.963 | Coprococcus comes 1.02 | Escherichia coli ED1a 1.01 | Escherichia coli IAI1 0.965 | Eubacterium rectale 1.07 | [3] 1.06 | Lactobacillus gasseri 0.85 | Lactobacillus paracasei 0.985 | Odoribacter splanchnicus 1.13 | [4] 0.965 | Parabacteroides merdae 1.06

CC(C)=NOCCOC(=O)[C@@H](C)Oc1ccc(Oc2cnc3cc(Cl)ccc3n2)cc1
inactive: Akkermansia muciniphila 0.861 | Bacteroides caccae 0.965 | Bacteroides clarus 1 | Bacteroides dorei 0.958 | Bacteroides stercoris 0.876 | [1] 0.937 | Bacteroides uniformis 0.899 | [2] 0.924 | Clostridium difficile 0.981 | Collinsella aerofaciens 0.954 | Coprococcus comes 0.94 | Escherichia coli ED1a 1.01 | Escherichia coli IAI1 1.01 | Eubacterium rectale 0.957 | [3] 0.864 | Lactobacillus gasseri 1.04 | Lactobacillus paracasei 0.974 | Odoribacter splanchnicus 0.931 | [4] 0.983 | Parabacteroides merdae 0.955

CCOP(=S)(OCC)Oc1cc(-c2ccccc2)on1
inactive: Akkermansia muciniphila 1.24 | Bacteroides caccae 0.984 | Bacteroides clarus 0.984 | Bacteroides dorei 0.861 | Bacteroides stercoris 0.961 | [1] 0.956 | Bacteroides uniformis 0.955 | [2] 1.06 | Clostridium difficile 1.02 | Collinsella aerofaciens 0.942 | Coprococcus comes 1.03 | Escherichia coli ED1a 0.993 | Escherichia coli IAI1 0.993 | Eubacterium rectale 1.05 | [3] 0.973 | Lactobacillus gasseri 0.886 | Lactobacillus paracasei 0.964 | Odoribacter splanchnicus 1.01 | [4] 0.854 | Parabacteroides merdae 1

CCOC(=O)C(C)OC(=O)c1cc(Oc2ccc(C(F)(F)F)cc2Cl)ccc1[N+](=O)[O-] (stereo not given)
inactive: Akkermansia muciniphila 0.88 | Bacteroides caccae 0.95 | Bacteroides clarus 0.931 | Bacteroides dorei 0.985 | Bacteroides stercoris 0.992 | [1] 0.987 | Bacteroides uniformis 0.966 | [2] 0.947 | Clostridium difficile 0.978 | Collinsella aerofaciens 0.857 | Coprococcus comes 0.933 | Escherichia coli ED1a 1.01 | Escherichia coli IAI1 0.964 | Eubacterium rectale 1.01 | [3] 0.999 | Lactobacillus gasseri 0.86 | Lactobacillus paracasei 0.973 | Odoribacter splanchnicus 0.891 | Parabacteroides merdae 0.885
active: [4] 0.789

CCOP(=O)(OCC)OP(=O)(OCC)OCC
inactive: Akkermansia muciniphila 1.07 | Bacteroides caccae 0.988 | Bacteroides clarus 1 | Bacteroides dorei 0.956 | Bacteroides stercoris 0.932 | [1] 1.03 | Bacteroides uniformis 0.992 | [2] 1.02 | Clostridium difficile 1.03 | Collinsella aerofaciens 0.966 | Coprococcus comes 0.976 | Escherichia coli ED1a 0.982 | Escherichia coli IAI1 1.02 | Eubacterium rectale 1.19 | [3] 1.02 | Lactobacillus gasseri 0.954 | Lactobacillus paracasei 0.961 | Odoribacter splanchnicus 0.986 | [4] 0.946 | Parabacteroides merdae 0.919

CCOP(=S)(OCC)Oc1cnccn1
inactive: Akkermansia muciniphila 0.892 | Bacteroides caccae 0.985 | Bacteroides clarus 0.963 | Bacteroides dorei 1.01 | Bacteroides stercoris 0.979 | [1] 0.985 | Bacteroides uniformis 0.982 | [2] 1.04 | Clostridium difficile 0.974 | Collinsella aerofaciens 0.993 | Coprococcus comes 0.984 | Escherichia coli ED1a 0.988 | Escherichia coli IAI1 0.963 | Eubacterium rectale 0.813 | [3] 1.01 | Lactobacillus gasseri 0.993 | Lactobacillus paracasei 1.01 | Odoribacter splanchnicus 1.04 | [4] 1 | Parabacteroides merdae 1.01

OCC(O)CCl (stereo not given)
inactive: Akkermansia muciniphila 1.01 | Bacteroides caccae 1.01 | Bacteroides clarus 0.998 | Bacteroides dorei 1.01 | Bacteroides stercoris 1.02 | [1] 0.984 | Bacteroides uniformis 1 | [2] 0.965 | Clostridium difficile 1.01 | Collinsella aerofaciens 1.01 | Coprococcus comes 0.999 | Escherichia coli ED1a 0.947 | Escherichia coli IAI1 1 | Eubacterium rectale 1 | [3] 0.987 | Lactobacillus gasseri 0.993 | Lactobacillus paracasei 0.978 | Odoribacter splanchnicus 1.01 | [4] 1.02 | Parabacteroides merdae 0.991

CCOC(=O)CC(SP(=O)(OC)OC)C(=O)OCC (stereo not given)
inactive: Akkermansia muciniphila 1.24 | Bacteroides caccae 0.989 | Bacteroides clarus 0.992 | Bacteroides dorei 0.919 | Bacteroides stercoris 0.976 | [1] 1.01 | Bacteroides uniformis 0.972 | [2] 0.996 | Clostridium difficile 0.952 | Collinsella aerofaciens 0.973 | Coprococcus comes 1 | Escherichia coli ED1a 0.97 | Escherichia coli IAI1 0.976 | Eubacterium rectale 1.09 | [3] 0.893 | Lactobacillus gasseri 0.883 | Lactobacillus paracasei 0.973 | Odoribacter splanchnicus 0.913 | [4] 0.902 | Parabacteroides merdae 0.975

CCc1cc(C)cc(CC)c1-c1c(OC(=O)C(C)(C)C)n2n(c1=O)CCOCC2
inactive: Akkermansia muciniphila 1.01 | Bacteroides caccae 0.906 | Bacteroides clarus 1 | Bacteroides dorei 0.992 | Bacteroides stercoris 1.22 | [1] 1.01 | Bacteroides uniformis 1 | [2] 0.952 | Clostridium difficile 0.944 | Collinsella aerofaciens 1 | Coprococcus comes 0.964 | Escherichia coli ED1a 0.99 | Escherichia coli IAI1 0.976 | Eubacterium rectale 1.14 | [3] 1.1 | Lactobacillus gasseri 0.845 | Lactobacillus paracasei 1.03 | Odoribacter splanchnicus 1.03 | [4] 0.851 | Parabacteroides merdae 1.01

CC(C)NC(=O)N1CC(=O)N(c2cc(Cl)cc(Cl)c2)C1=O
inactive: Akkermansia muciniphila 0.919 | Bacteroides caccae 0.969 | Bacteroides clarus 0.989 | Bacteroides dorei 1.01 | Bacteroides stercoris 1.1 | [1] 1.01 | Bacteroides uniformis 0.967 | [2] 1.01 | Clostridium difficile 1.04 | Collinsella aerofaciens 1.05 | Coprococcus comes 1.01 | Escherichia coli ED1a 1.03 | Escherichia coli IAI1 0.983 | Eubacterium rectale 0.995 | [3] 0.948 | Lactobacillus gasseri 1.09 | Lactobacillus paracasei 0.991 | Odoribacter splanchnicus 1 | [4] 0.979 | Parabacteroides merdae 1

COC(=O)C(Cl)Cl
inactive: Akkermansia muciniphila 1 | Bacteroides caccae 0.968 | Bacteroides clarus 0.992 | Bacteroides dorei 1 | Bacteroides stercoris 1.06 | [1] 1.02 | Bacteroides uniformis 0.971 | [2] 0.957 | Clostridium difficile 0.997 | Collinsella aerofaciens 0.991 | Coprococcus comes 0.986 | Escherichia coli ED1a 1 | Escherichia coli IAI1 0.989 | Eubacterium rectale 1 | [3] 1.07 | Lactobacillus gasseri 0.919 | Lactobacillus paracasei 0.938 | Odoribacter splanchnicus 1.01 | [4] 0.998 | Parabacteroides merdae 1

CCOP(=O)(N=C1SCC(C)S1)OCC (stereo not given)
inactive: Akkermansia muciniphila 0.979 | Bacteroides caccae 0.995 | Bacteroides clarus 0.966 | Bacteroides dorei 1.03 | Bacteroides stercoris 0.983 | [1] 1.01 | Bacteroides uniformis 1.03 | [2] 1.03 | Clostridium difficile 0.977 | Collinsella aerofaciens 1 | Coprococcus comes 1.03 | Escherichia coli ED1a 1.02 | Escherichia coli IAI1 0.951 | Eubacterium rectale 1.1 | [3] 1.09 | Lactobacillus gasseri 0.985 | Lactobacillus paracasei 0.971 | Odoribacter splanchnicus 1.04 | [4] 0.977 | Parabacteroides merdae 0.976

Cc1cc(Cl)ccc1OC(C)C(=O)O (stereo not given)
inactive: Akkermansia muciniphila 0.902 | Bacteroides caccae 1.02 | Bacteroides clarus 0.996 | Bacteroides dorei 1 | Bacteroides stercoris 1.01 | [1] 1.01 | Bacteroides uniformis 1 | [2] 0.88 | Clostridium difficile 1.03 | Collinsella aerofaciens 1.01 | Coprococcus comes 0.984 | Escherichia coli ED1a 1.01 | Escherichia coli IAI1 1.02 | Eubacterium rectale 0.978 | [3] 0.945 | Lactobacillus gasseri 1.12 | Lactobacillus paracasei 0.945 | Odoribacter splanchnicus 0.942 | [4] 0.966 | Parabacteroides merdae 1.02
